Results filed as inconclusive are left out. Activity calls are given as the source filed them. How the source made its calls: active means hit-call score of the fitted dose curve at least 0.9, where 1 is the maximum; inconclusive means response in the unintended direction; inactive means score below 0.9.
Each molecule was assayed against human Retinoic Acid Receptor gamma (RARg), RARG (gene 5916) (UniProt P13631) (assay: ATG_RARg_TRANS: Attagene TRANS-FACTORIAL HepG2 Assay for human Retinoic Acid Receptor gamma (RARg) (AID 2283009)).
Description: ATG_TRANS is a cell-based, multiplexed-readout assay that uses HepG2, a human liver cell line, with measurements taken at 24 hours after chemical dosing in a 24-well plate.ATG_RARg_TRANS is one of 30 assay component(s) measured or calculated from the ATG_TRANS assay. It is designed to make measurements of mRNA induction, a form of inducible reporter, as detected with fluorescence intensity signals by Reverse transcription polymerase chain reaction (RT-PCR) and Capillary electrophoresis technology.Data from the assay component ATG_RARg_TRANS was analyzed into 1 assay endpoint. This assay endpoint, ATG_RARg_TRANS, was analyzed in the positive analysis fitting direction relative to DMSO as the negative control and baseline of activity. Using a type of inducible reporter, measures of mRNA for gain-of-signal activity can be used to understand the reporter gene at the transcription factor-level as they relate to the gene RARG. Furthermore, this assay endpoint can be referred to as a primary readout, because this assay has produced multiple assay endpoints where this one serves a reporter gene function. To generalize the intended target to other relatable targets, this assay endpoint is annotated to the nuclear receptor intended target family, where the subfamily is non-steroidal.
Human liver HepG2 cells are transiently transfected with multiple reporter transcription units (MRTUs) in 6-well plates using FuGene 6 reagent (Roche; 3 ml FuGene/1 mg DNA). The MRTU constructs are regulated by a cis-regulating element (promoter). […] A major difference between the CIS and TRANS system is that in CIS activities of endogenous TFs are measured, whereas the TRANS assay evaluates changes in activities of exogenous, chimeric NR-Gal4 proteins. […] At the end of 24 hour incubation, total RNA was isolated using TriZol reagent (Invitrogen). The isolated RNA is then reverse-transcribed using oligo(dT) primer and Mo-MLV reverse transcriptase (Invitrogen) with DNAse I (Ambion) treatment for 30 min. The one-tenth of the produced cDNA was amplified by PCR using Taq DNA polymerase (Invitrogen) and two reporter sequence-specific primers. The PCR products were fluorescently labeled by primer extension with 6-arboxyfluorescein (6-FAM) 5'-labeled reporter sequence-specific primer (2 min at 95 C, 20 s at 68 C and 10 min at 72 C) and these products were digested with 5U of HpaI (New England Biolabs) for 2h at 37 C. […] The raw capillary electrophoresis data was processed using Attagraph software (Attagene).

Sequence of human Retinoic Acid Receptor gamma (RARg), RARG (gene 5916) (P13631 whole entry, looked up): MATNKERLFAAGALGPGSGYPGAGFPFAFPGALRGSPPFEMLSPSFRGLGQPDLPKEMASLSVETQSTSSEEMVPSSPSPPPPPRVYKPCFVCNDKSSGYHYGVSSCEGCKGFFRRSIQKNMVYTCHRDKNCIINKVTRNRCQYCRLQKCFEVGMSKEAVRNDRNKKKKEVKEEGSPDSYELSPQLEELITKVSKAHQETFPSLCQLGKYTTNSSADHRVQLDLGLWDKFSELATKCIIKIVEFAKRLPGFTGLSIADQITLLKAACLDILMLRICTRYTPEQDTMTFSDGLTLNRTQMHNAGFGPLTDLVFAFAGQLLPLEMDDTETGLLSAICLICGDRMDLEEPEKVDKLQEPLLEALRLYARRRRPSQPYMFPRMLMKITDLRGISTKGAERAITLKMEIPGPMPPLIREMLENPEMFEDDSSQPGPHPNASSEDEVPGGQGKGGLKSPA

Compound | outcome
CCCCC(C#N)(Cn1cncn1)c1ccc(Cl)cc1 (stereo not given) | inactive
COP(=O)(OC)O/C(C)=C/C(=O)N(C)C | inactive
CCNP(=S)(OC)O/C(C)=C/C(=O)OC(C)C (stereo not given) | inactive
O=c1n(Cl)c(=O)n(Cl)c(=O)n1Cl | inactive
CCN(CC)c1nc(C)cc(OP(=S)(OC)OC)n1 | inactive
CC1(C)C(C=C(Cl)Cl)C1C(=O)OC(C#N)c1cccc(Oc2ccccc2)c1 (stereo not given) | inactive
CC(C)(C)C(=O)C(Oc1ccc(Cl)cc1)n1cncn1 (stereo not given) | inactive
COC(=O)N(C(=O)N1CO[C@@]2(C(=O)OC)Cc3cc(Cl)ccc3C2=N1)c1ccc(OC(F)(F)F)cc1 | inactive
Cc1cnc(C2=NC(C)(C(C)C)C(=O)N2)c(C(=O)O)c1 (stereo not given) | inactive
CCOC(=O)C(C)OC(=O)c1cc(Oc2ccc(C(F)(F)F)cc2Cl)ccc1[N+](=O)[O-] (stereo not given) | inactive
O=P(O)(O)CCCl | inactive
C=C(C)CN(CC)c1c([N+](=O)[O-])cc(C(F)(F)F)cc1[N+](=O)[O-] | inactive
CCOc1nc(C(Cl)(Cl)Cl)ns1 | inactive
CC(C)Oc1cccc(NC(=O)c2ccccc2C(F)(F)F)c1 | inactive
CC1(C)CON(Cc2ccccc2Cl)C1=O | inactive
CCSC(=O)N1CCCCCC1 | inactive
CSC(=O)c1c(C(F)F)nc(C(F)(F)F)c(C(=O)SC)c1CC(C)C | inactive
COCc1cnc(C2=NC(C)(C(C)C)C(=O)N2)c(C(=O)O)c1 (stereo not given) | inactive
CNC(=O)Oc1cccc2ccccc12 | inactive
CCOc1cc(C(C)(C)C)ccc1C1COC(c2c(F)cccc2F)=N1 (stereo not given) | inactive
CCCC(=NOCC)C1=C(O)CC(CC(C)SCC)CC1=O (stereo not given) | inactive
CC(C)=CC1C(C(=O)OCc2coc(Cc3ccccc3)c2)C1(C)C (stereo not given) | inactive
COc1cc(Cl)c(OC)cc1Cl | inactive
Nc1c(Cl)c(F)nc(OCC(=O)O)c1Cl | inactive
CCCN(CC)CC1COC2(CCC(C(C)(C)C)CC2)O1 (stereo not given) | inactive
CC1(C)CCC(=Cc2ccc(Cl)cc2)C1(O)Cn1cncn1 (stereo not given) | inactive
CC1(C)C(C(=O)OC(C#N)c2cccc(Oc3ccccc3)c2)C1(C)C (stereo not given) | inactive
Cc1c(COC(=O)[C@@H]2[C@H](/C=C(\Cl)C(F)(F)F)C2(C)C)cccc1-c1ccccc1 | inactive
Cc1nc(N(C)C)nc(OC(=O)N(C)C)c1C | inactive
CS(=O)(=O)c1cc(C(F)(F)F)ccc1C(=O)c1cnoc1C1CC1 | inactive

Reference: PubChem BioAssay (EPA / NIEHS)
